Experimental data reported in PubChem BioAssay (NCI).
About 83,000 compounds went through this panel and 20% of them were active in at least one assay; those are over-represented in the sample as a whole.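 Assay: single dose, 48 h. Readout: percent growth (0 = no net growth; negative = cell death). Active: <10.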 Values without a mark were called inactive. Active and inactive are the calls of the source.

What follows are molecules tested on HL-60(TB) leukemia (assay: NCI-60 one-dose screen, 48 h (100 = growth as untreated, 0 = no growth, -100 = all killed)). Details: 10 µM unless noted.

SMILES	growth
CC1=NCC2NC(=O)NC(C)=C12 (centres undefined)	109%
OC1(c2ccc(Cl)c(C(F)(F)F)c2)CCN(CCCC(c2ccc(F)cc2)c2ccc(F)cc2)CC1	-49.6% (active)
COc1ccc(/C=C/C(=O)c2ccc(Oc3ncnc4ccccc34)cc2)cc1OC	54.7%
COc1ccc(-c2cc(-c3cc(OC)ccc3OC)nc(N)c2C#N)cc1	90.4%
CCC12CCC[N+]3([O-])CCC4(C(=Nc5ccccc54)C(O)(C(=O)OC)C1)C23 (centres undefined)	124%
Cc1cc2cc3cc(C)c(N(C)C)cc3nc2cc1N(C)C	47.5%
Cc1cccc(NC(=O)Nc2ccc(-c3ccc4c(c3)NC(=O)/C4=C\c3ccc[nH]3)cc2)c1	75.1%
CCN(CC)CCNC(Cc1ccccc1)c1ccc(OCc2ccccc2)cc1 (centres undefined)	46.8%
C/C(=C\c1ccccc1)C(O)C(=O)c1nc2ccc([N+](=O)[O-])cc2[nH]c1=O (centres undefined)	83%
C[n+]1c(/C=C\C=C\N2CCCCC2)sc2ccccc21	-37.3% (active)
Cc1nc2ccccc2n1CC1C(=O)NC(=O)NC1=O	102%
Cc1ccc(S(=O)(=O)/C(=C\c2ccc(Cl)cc2)C(=O)c2ccccc2)cc1	97.1%
COc1cc(C(=O)/C=C/c2c(-c3cccs3)nc3ccccn23)cc(OC)c1OC	-14.2% (active)
CN1CCN(c2ccc3nc(-c4[nH]ncc4Nc4ncnc5c4OCCCN5)[nH]c3c2)CC1	-28.7% (active)
Cc1cccc2c(=O)c3c(sc12)c(NCCN)nc1ccccc13	-62.7% (active)
COC(=O)c1c(NC(=O)CSc2nnnn2-c2ccc(OC)cc2)sc(C)c1C	-6.74% (active)
CCOc1cc2ncc(C#N)c(Nc3ccc(OCc4ccccn4)c(Cl)c3)c2cc1NC(=O)/C=C/CN(C)C	2.7% (active)
O=C(Nc1cccc2ccccc12)c1cc2ccccc2cc1O	9.13% (active)
O=c1[nH]cc(Nc2cc(Cl)c3nonc3c2[N+](=O)[O-])c(=O)[nH]1	75.8%
COc1ccc2c(c1)C(=O)CC(c1ccccc1OC)O2 (centres undefined)	88.2%

SMILES	growth
CC1=C(CCC(C)NCc2ccc(OCCCN3CCCCC3)cc2)C(C)(C)CCC1 (centres undefined)	-68.7% (active)
COc1ccc(-c2nn(-c3ccccc3)cc2/C=C2\SC(=S)N(CCc3ccc(O)cc3)C2=O)cc1	84%
O=c1ccc(N=Nc2ccccc2)ccc1Cl	42.8%
c1ccc2c[n+](Cc3ccc4ccccc4n3)ccc2c1	74.3%
c1coc([C@@H]2C[C@@H]3Cc4ccc5ccccc5c4N2O3)c1	100%
O=Nc1c(-c2c(O)[nH]c3ccc([N+](=O)[O-])cc23)[nH]c2ccc(O)cc12	3.67% (active)
NS(=O)(=O)Oc1ccc(NC(=O)C2CCCCCC2)cc1	99.2%
Nc1ncc(-c2ccc(C(F)(F)F)cc2)c(NC2CCCCCC2)n1	16.8%
CCC(C)(C)c1ccc(OCCCCCCN2CCN(c3ccc(C)c(Cl)c3)CC2)cc1	84.5%
CCN(CC)CCCNc1nc2ccccc2c2c(=O)c3cc(Cl)ccc3sc12	64.5%
C[C@]1(CO)C[C@@H](O)C[C@]2(C)[C@@H]1CC[C@@]13C[C@@H]4[C@@H](C[C@H]12)[C@]4(C)C3	103%
CC(C)=CCCC(C)c1ccc(C)c2c1OCN(CCCCCO)C2 (centres undefined)	51.7%
Nc1c(C(=O)Nc2cccc(Cl)c2)sc2ncc(Br)cc12	108%
O=C(C1CCC1)N1N=C(c2ccc(-n3ccc(C(F)(F)F)n3)cc2)CC1c1ccc[nH]1 (centres undefined)	97.8%
Nc1c(C(=O)Nc2ccccc2Cl)sc2nc3c(cc12)C(=O)CCC3	67.1%
COc1ccc(OC)c(N(CCN2C(=O)c3ccccc3C2=O)C(=O)CCl)c1	-63.3% (active)
Brc1ccc(-c2[nH]ncc2-c2c[nH]c3ccccc23)cc1	80.7%
C/C=C/C/C=C/[C@H](C)C[C@H](O)[C@@H]1C[C@@H]2O[C@H]2/C=C/[C@H](O)[C@@H](O)/C=C/C[C@H](C)CC(=O)O1	76.6%
OCC1OC(n2cnc3c(N/N=C\c4ccccn4)ncnc32)C(O)C1O (centres undefined)	6.17% (active)
